# Screening data (PubChem BioAssay)
# Hits are enriched below; roughly 28% of the tested compounds scored in any of these assays.
# CYP2C19 activ – increases human CYP2C19 enzyme activity. recombinant CYP2C19, luciferin-H EGE luminescence; hits give high values; 0 = fully inhibited enzyme, 1 = untreated enzyme. activation factor at 5 µM. 96,000 tested, under 10 active;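 active = activation factor of at least 2 at 5 µM in the primary screen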
# Mac1 fbg inh – blocks human CD11b/CD18 adhesion to fibrinogen. P05107+P11215. K562 CD11b/CD18 adhesion to fibrinogen, ATPlite luminescence; Mn2+ added to activate the integrin. inhibition, % at 10 µM. 93,000 tested, 0.54% active;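 active = primary inhibition of 50% or more at 10 µM, then 40% or more on retest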
# CYP2C9 act – increases human cytochrome P450 2C9 activity. activation factor at 5 µM. P11712. recombinant CYP2C9, luciferin-H conversion, luminescence; hits give high values; factor 1 = untreated enzyme, 0 = blocked. 96,000 tested, 1.4% active;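 active = activation factor of 2 or more for CYP2C9 at a 5 µM dose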
# Target sequence (P11712 whole entry, looked up): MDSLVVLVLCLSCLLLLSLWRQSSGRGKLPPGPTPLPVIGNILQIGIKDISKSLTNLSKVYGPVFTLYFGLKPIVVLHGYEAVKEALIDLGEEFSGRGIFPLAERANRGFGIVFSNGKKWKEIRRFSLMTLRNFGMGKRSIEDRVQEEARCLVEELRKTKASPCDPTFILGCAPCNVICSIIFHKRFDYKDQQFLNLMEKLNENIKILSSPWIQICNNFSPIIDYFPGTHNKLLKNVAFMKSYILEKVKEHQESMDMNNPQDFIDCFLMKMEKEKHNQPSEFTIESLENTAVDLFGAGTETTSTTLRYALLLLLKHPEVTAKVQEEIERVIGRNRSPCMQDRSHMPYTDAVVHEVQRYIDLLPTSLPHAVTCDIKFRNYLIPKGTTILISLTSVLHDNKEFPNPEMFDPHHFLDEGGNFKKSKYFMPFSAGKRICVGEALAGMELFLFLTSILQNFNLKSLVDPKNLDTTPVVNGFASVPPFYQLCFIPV
# CD11b adhes enh – enhancers of human CD11b/CD18 binding to fibrinogen. P05107+P11215. K562 CD11b/CD18 adhesion to fibrinogen, ATPlite luminescence. AID 1499. activation, % at 10 µM. 93,000 tested, 0.07% active;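 active = 10 µM primary screen giving 50% or more activity, confirmed by 40% or more on retest at that dose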
# CYP2C19 inhib – blocks human cytochrome P450 2C19; AID 778; inhibition, % at 5 µM; 96,000 tested, 21% active; CYP2C19 Supersomes, luciferin-H EGE luminescence, 30 min;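 active = CYP2C19 inhibition above a set limit at 5 µM in the primary screen, cut at about 50% in these data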
# CYP2C9 inhib – human CYP2C9 inhibition; P11712; CYP2C9 Supersomes, luciferin-H conversion, luminescence; inhibition, % at 5 µM; 96,000 tested, 20% active; AID 777;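 active = blocking of liver enzyme CYP2C9 beyond about 50% at 5 µM, limit read from the data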
# Hits are given with their value; - = inactive; . = no result given.
SMILES,CYP2C19 activ,Mac1 fbg inh,CYP2C9 act,CD11b adhes enh,CYP2C19 inhib,CYP2C9 inhib
O=C1c2ccccc2C(=O)N1CCCOc1ccccc1,-,-,-,-,85,-
CCOc1ccccc1N(C(=O)Nc1ccc(Cl)cc1)C1=NC(C)CS1 (configuration not stated),.,-,.,-,.,.
Cc1onc(-c2ccccc2Cl)c1C(=O)Nc1cccc(-c2cn3cccnc3n2)c1,-,-,-,-,62,85
Cc1c(Cl)cnc(NC(=O)CSc2nncs2)c1Cl,.,-,.,-,.,.
CN1CC(=O)NC1=NC(=O)C12CC3CC(CC(C3)C1)C2,-,-,-,-,-,-
CS(=O)(=O)Nc1ccc(C(=O)N2CCCCC2)cc1,-,-,-,-,-,-
COc1ccc(NC(=O)N(CCO)Cc2cc3c(C)cc(C)cc3[nH]c2=O)cc1,-,-,-,-,-,-
N#Cc1ccc(Cn2c(=O)c(C#N)c3n(c2=O)CCC3)cc1,-,-,-,-,89,-
COCc1cc(=O)[nH]c(/N=C(\N)Nc2ccccc2C)n1,-,-,-,-,-,-
Cc1ccc(CNC(=O)C23CN(Cc4ccccc4)CC2C(c2cccc([N+](=O)[O-])c2)=NO3)cc1 (configuration not stated),-,-,-,-,88,61
CCOc1ccc(NC(=O)CN(C)c2nnnn2-c2ccccc2)cc1OCC,-,-,-,-,71.7,-
COc1ccc(NC(=O)CN2CCC3(O)CCCCC3C2c2cc(OC)ccc2OC)cc1 (configuration not stated),-,-,-,-,71.0,79.9
CN(CCCNC(=O)C1CCN(S(=O)(=O)N2CCC3(CC2)OCCO3)CC1)Cc1ccccc1,-,-,-,-,-,-
Cn1nc(C(F)(F)F)c(C(=O)Nc2ccc(F)cc2F)c1Sc1cccc(Cl)c1,-,.,-,.,54,-
Cc1ccccc1C1C(C#N)=C2N=C(N)c3c(sc4c3CCCCC4)N2C2=C1C(=O)CCC2 (configuration not stated),-,-,-,-,-,-
O=C(NCCOC(=O)c1ccc(Cl)cc1)c1cccnc1,-,-,-,-,-,-
COc1ccc(C2(CNC(=O)Cc3ccc(OC)c(OC)c3)CCOCC2)cc1,-,.,-,.,-,-
Cc1ccc(C(=O)Nc2ccc(S(=O)(=O)N3CCc4ccccc4C3)cc2)o1,-,-,-,-,61.0,-
CCC(C)(C(=O)NC1CCCCC1)N(Cc1cccs1)C(=O)Cc1cccs1 (configuration not stated),-,-,-,-,-,-
O=C(CCc1nc2ccccc2s1)N1CCN(S(=O)(=O)c2cccs2)CC1,-,-,-,-,70,59
O=C(NC(=O)c1cccc(OC(F)(F)C(F)F)c1)OC1CCS(=O)(=O)C1 (configuration not stated),-,-,-,-,-,-
O=c1oc2cc(Cl)ccc2n1CSc1nc2ccccc2s1,-,-,-,-,73.7,66.6
O=C(NCc1cccs1)C(NS(=O)(=O)c1cccc2nsnc12)c1ccccc1 (configuration not stated),-,.,-,.,-,55.1
CCn1c(SCC(N)=O)nc2sc3c(c2c1=O)CCCC3,-,-,-,-,-,55
Clc1ccc(-n2nnnc2-c2ccccc2)cc1,-,-,-,-,98,61
SMILES,CYP2C19 activ,Mac1 fbg inh,CYP2C9 act,CD11b adhes enh,CYP2C19 inhib,CYP2C9 inhib
COCCn1nnnc1C(c1ccccn1)N1CCN(c2cc(Cl)ccc2C)CC1 (configuration not stated),-,-,-,-,-,-
CCN(CC)C(=O)C(=O)c1cccn1-c1cccc(Cl)c1C#N,-,-,-,-,81,-
CCC(NC(=O)OC(C)(C)C)C(=O)Oc1ccc2c3c(c(=O)oc2c1)CCC3 (configuration not stated),-,-,-,-,-,-
CC(=O)OC1(C(F)(F)F)Oc2ccccc2NC1=O (configuration not stated),-,-,-,-,53,-
Cc1nc(NC(=O)COC(=O)CCS(=O)(=O)c2ccccc2Cl)c(Cl)cc1Cl,-,-,-,-,-,-
O=S(=O)(c1cccs1)N1CCN(Cc2nc3ccccc3s2)CC1,-,-,-,-,85,83
c1ccc(CCc2nn3c(-c4ccncc4)nnc3s2)cc1,-,-,-,-,94.9,53.7
COc1cccc(-n2c(SCC(=O)N3c4ccccc4CC3C)nnc2-c2ccco2)c1 (configuration not stated),-,-,-,-,80,92
O=S(=O)(c1cnccc1N1CCN(/N=C/c2ccc(Cl)cc2)CC1)N1CCCCC1,-,-,-,-,-,59.7
CCOC(=O)C1CCN(c2ccc(C(N)=O)cc2[N+](=O)[O-])CC1,.,-,.,-,.,.
N#Cc1cnn(Cc2ccc(Cl)cc2)c1N,-,-,-,-,55,-
Cc1nc2sc(C(c3ccccc3)N3CCC(O)CC3)c(O)n2n1 (configuration not stated),-,-,-,-,-,-
Cc1ccc(-n2c(SCC(=O)Nc3cc(C)on3)nc3ccccc3c2=O)cc1,-,-,-,-,-,-
O=C(C1CC1)N1CCc2cc(Br)cc(S(=O)(=O)NCCCN3CCCC3)c21,-,-,-,-,-,-
CCOC(=O)C1CCCN(C(=O)c2cc3nc(-c4ccc5c(c4)OCO5)cc(C(F)(F)F)n3n2)C1 (configuration not stated),-,.,-,.,-,56
COC(=O)CSc1nc(NC(C)C)nc(N2CCOCC2)n1,-,-,-,-,50.4,-
Cc1ccc(N(CCCCN2C(=O)c3ccccc3C2=O)C(=O)c2cccs2)cc1,-,-,-,-,61.2,66.0
Cc1cc(NC(=O)c2ccccc2F)n(-c2nc3ccccc3[nH]2)n1,-,-,-,-,-,-
CN(CC(=O)Nc1ccccc1N1CCOCC1)S(=O)(=O)c1ccc(Cl)cc1,-,-,-,-,-,-
O=C(CN1C(=O)C2CC=CCC2C1=O)NCC1COc2ccccc2O1 (configuration not stated),-,.,-,.,-,-
O=C(OCc1c(Cl)cccc1Cl)c1ccncc1,.,-,.,-,.,.
CC1Cc2ccccc2N1C(=O)CN1C(=O)C(=O)N(Cc2ccccc2)C1=O (configuration not stated),-,-,-,-,-,-
CCC(C)[C@H](NC(=O)Nc1ccc(C(C)=O)cc1)C(=O)OC (some centres not stated),-,-,-,-,-,-
C/C(=N/NC(=O)c1cc(-c2cccc([N+](=O)[O-])c2)n[nH]1)c1ccc(Cl)cc1,.,-,.,-,.,.
